The results in this text go back to PubChem BioAssay.

This experiment in a line: binders of probe aHhip on microarray, primary screen, stem cell growth factor project, biochemical, small-molecule microarray, fluorescence 635/667 (AID 1087).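 Further: score merges spot fluorescence at 667nm with spot signal to noise ratio.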 The note with it: higher = more signal.
`C=C(/C(=C/C[C@H](OC(C)=O)c1ccccc1OCCO)c1cc(C(=O)OC)ccc1OC)C(C)C` showed a composite z-score of 0.126.
Regarding `C[N+](C)(C)CCCC[C@@H]1NC(=O)[C@H]2C[C@@H](C(=O)NCCCCCCN)[C@@H](c3ccc(O)cc3)N2C1=O`, the composite z-score was 0.373.
For `COc1ccccc1CN1C(=O)c2ccccc2[C@](Cc2ccccc2I)(C(=O)NCC(F)(F)F)[C@@H]1c1ccc(CO)cc1`, the composite z-score turned out to be 0.0373.
As for `O=C(NCc1ccccc1)[C@@H]1c2ccccc2C(=O)N(Cc2ccccc2C(F)(F)F)[C@H]1c1ccc(CO)cc1`, the composite z-score is -0.293.
With `COC(=O)[C@H](Cc1ccccc1)N1CC(/C=C/C2CC2)=C[C@H]1[C@H](O)Cc1ccccc1`, the composite z-score stood at 0.0274.
To `CCOC(=O)C1=CC[C@@H](c2ccc(OCc3ccccc3)c(OC)c2)N(S(=O)(=O)c2ccc(C)cc2)[C@H]1c1ccc(SC)cc1` belongs 0.245; to `COc1cccc(/C=C/C=O)c1`, 0.57.
For the compound `CC(=O)NCCCC[C@@H]1NC(=O)[C@H]2C[C@@H](C(=O)NCCCC[N+](C)(C)C)[C@@H](c3cccc(OCCO)c3)N2C1=O`, the composite z-score worked out at 0.24.
Consider `O=C1C2C=CC(C(O)c3ccccc3)N(Nc3ccccc3F)C2C(=O)N1c1ccccc1` (stereo not given), for which the composite z-score is -0.191.
As for `CCOC(=O)C[C@H]1[C@H](OC(=O)c2ccccc2-c2ccccc2)[C@@H](NC(=O)c2ccc(-c3ccccc3)cc2)c2cc(OCCCO)ccc2N1C(=O)c1ccc2ccccc2n1`, the composite z-score was -0.145.
For the compound `CO[C@]12C=C(Br)[C@@H](C[C@@H]1c1cccc(C)c1)[C@@]1(CO1)C2=O`, the composite z-score is -0.0708.
The same measure for `[N-]=[N+]=Nc1ccccc1[C@@H]1OC(c2ccc(OCCCO)cc2)=N[C@]1(Cc1ccccc1)C(=O)NCC(O)CO` (stereo not given in full): 0.28; for `COc1ccc([Si](C)(C)[C@@H]2[C@@H](CCn3cc([C@H](O)c4ccccc4)nn3)O[C@]3(C(=O)N(Cc4ccc(N5CCC5=O)cc4)c4ccccc43)[C@H]2C)cc1`: -0.503.
As for `C=CCC(OC(C)=O)[C@@H]1[C@@H](N(Cc2ccc(-c3cccc(C(F)(F)F)c3)o2)C(=O)c2ccc(C)cc2)c2cc(OCCCO)ccc2N1C(=O)c1ccc2ccccc2c1` (stereo not given in full), the composite z-score was 0.0749.
In turn, `C=CCC(OC(C)=O)[C@@H]1[C@@H](N(Cc2cccc3ccccc23)C(=O)Cc2ccc(F)cc2)c2cc(OCCCO)ccc2N1C(=O)c1ccc2ccccc2n1` (stereo not given in full) registered a composite z-score of 0.347.
The same measure for `C[C@H]1NC(=O)[C@@]23C(=O)N[C@@H](Cc4ccccc4)C2[C@H](C)[C@@]2(C)O[C@H]2C3/C=C/C/C=C\CNC(=O)[C@H](Cc2ccccc2)NC1=O` (stereo not given in full): -0.137.
`CCCCCCCCCCC(O)C1C=CC2C(=O)N(C)C(=O)C2N1Nc1ccc([N+](=O)[O-])cc1[N+](=O)[O-]` (stereo not given): the composite z-score was -0.0994.
The compound `NCCCCCCNC(=O)[C@@H]1C[C@@H]2C(=O)N[C@@H](CCCCN)C(=O)N2[C@@H]1c1cccc(OCCO)c1` yielded a composite z-score of 0.704.
As for `N#Cc1ccc(C(O)C2C=CC3C(=O)N(c4ccccc4)C(=O)C3N2Nc2ccccc2)cc1` (stereo not given), the composite z-score is -0.069.
With `CC1=C([C@H](O)CCc2ccccc2)[C@H](CO)[C@@H]2C(=O)N(C)C(=O)[C@@H]2C1`, the composite z-score was -0.137.
Regarding `CCOC(=O)C1=CC[C@@H](c2cccc(Cl)c2)N(S(=O)(=O)c2ccc(C)cc2)C1`, the composite z-score is -0.0994.
`COCCOC(=O)N1C(=O)[C@@]2(c3cc(C#Cc4ccc(OC)cc4)ccc31)[C@H](C(=O)Nc1nc3ccccc3s1)[C@H]1C(=O)O[C@H](c3ccccc3)[C@H](c3ccccc3)N1[C@@H]2c1ccc(O)cc1`: the composite z-score is 0.282.
For the compound `COc1ccc(C#Cc2ccc3c(c2)[C@]2(C(=O)N3)[C@H](c3ccc(O)cc3)N3[C@H](c4ccccc4)[C@H](c4ccccc4)OC(=O)[C@H]3[C@@H]2C(=O)O)cc1`, the composite z-score is -1.08.
On to `CC(C)C[C@@H]1NC(=O)[C@@H]2C[C@H](C(=O)NCCCCCN)[C@H](c3ccc(O)cc3)N2C1=O`, for which the composite z-score is 0.0854.
Consider `CN1C(=O)C2C=CC(C(O)c3ccc(F)cc3)N(Nc3ccccc3)C2C1=O` (stereo not given), for which the composite z-score was -0.215.
Take `CCC[C@@H]1C[C@@]1(CCC)[C@@H](NC(=O)OCc1ccccc1)c1ccc(-c2ccccc2)cc1`: the composite z-score is 3.09.
Turning to `COc1ccc(NC(=O)O[C@H]2[C@H](OC(=O)Nc3ccccc3)[C@H](OC(=O)Nc3ccccc3)[C@@H](OC)O[C@@H]2CO)cc1`, the composite z-score came out at 0.281.
For `CC(C)[Si](C#C[Si](C(C)C)(C(C)C)C(C)C)(O[C@H](C)c1cn([C@H](CO)Cc2ccccc2)nn1)C(C)C`, the composite z-score was -0.111.
Take `[N-]=[N+]=NCc1ccccc1[C@@H]1OC(c2ccc(OCCCO)cc2)=N[C@]1(CCS(=O)(=O)c1ccccc1)C(=O)NCC(O)CO` (stereo not given in full): the composite z-score is -0.0994.
As for `CCC(CC)C(O)C1C=CC2C(=O)N(c3ccccc3)C(=O)C2N1Nc1ccc(C(C)C)cc1` (stereo not given), the composite z-score is -0.195.
`C=C(C)C1CCC(C(O)C2C=CC3C(=O)N(C)C(=O)C3N2N2CCCCC2)CC1` (stereo not given) had a composite z-score of 0.134.
Consider `O=C1NC(=O)C2C1C=CC(C(O)c1cccc3ccccc13)N2Nc1ccc(Cl)cc1Cl` (stereo not given), for which the composite z-score was -0.0994.
The compound `C=CCOC(=O)[C@H]1[C@@H]2C(=O)O[C@@H](c3ccccc3)[C@@H](c3ccccc3)N2[C@@H](c2ccc(OCCOC(=O)[C@@H]3C[C@@H]4C(=O)N[C@@H](CCCCN(C)C)C(=O)N4[C@@H]3c3ccc(O)cc3)cc2)[C@]12C(=O)Nc1ccccc12` displayed a composite z-score of 0.0623.
Consider `CCOC(=O)C1=CC[C@@H](c2ccccc2C(F)(F)F)N(S(=O)(=O)c2ccc(C)cc2)[C@H]1c1ccc(C#N)cc1`, for which the composite z-score was -0.0024.
Regarding `CCCNC(=O)[C@@H]1c2ccccc2C(=O)N(C(C)C)[C@H]1c1ccc(CO)cc1`, the composite z-score was -0.271.
